Reference: PubChem BioAssay (NCI)
This is part of a sample that, as a whole, favours compounds with a hit. Of some 79,000 tested, about 15% had one in any assay. Calls of active or inactive are those of the source. Rule as the data show it: active = growth inhibition above about 70%; inactive = the rest.

How the values were obtained:
[1] = NCI Yeast Anticancer Drug Screen. Data for the rad52 strain (AID 147);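 also: 0% = growth of vehicle-treated control cultures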; conditions: S. cerevisiae rad52 mutant growth inhibition, stronger effect = higher value
Summary of the method: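 Inhibition of yeast growth, referenced to vehicle controls, was the measured output for a strain with defective DNA damage repair.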

[2] = NCI Yeast Anticancer Drug Screen. Data for the wt1 strain (AID 149);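 also: 0% = growth of vehicle-treated wt1 cultures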; conditions: S. cerevisiae wt1 strain (SPY 50644) growth inhibition, stronger effect = higher value
Summary of the method: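 Compounds are added to wt1 yeast cultures. Growth is then measured. Inhibition is expressed relative to vehicle-treated controls.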

[3] = NCI Yeast Anticancer Drug Screen. Data for the rad50EPP+ strain (AID 151);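 also: 0% = growth of vehicle-treated control cultures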; conditions: S. cerevisiae rad50 mutant strain, stronger effect = higher value
Summary of the method: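 Genetically defined yeast (rad50EPP+, DNA damage repair alteration) is grown with compound, and inhibition of growth is expressed relative to vehicle-treated controls.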

[4] = NCI Yeast Anticancer Drug Screen. Data for the mgt1 strain (AID 153); conditions: S. cerevisiae mgt1 mutant growth inhibition, stronger effect = higher value
Summary of the method: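 In the mgt1 strain, test compounds were added and growth inhibition was determined relative to vehicle-treated controls.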

[5] = NCI Yeast Anticancer Drug Screen. Data for the rad50 strain (AID 155);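 also: 0% = growth of vehicle-only cultures of the same strain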; conditions: S. cerevisiae rad50 strain growth inhibition, stronger effect = higher value
Summary of the method: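 Inhibition values express reduced yeast growth in compound-treated cultures relative to vehicle-treated controls.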

[6] = NCI Yeast Anticancer Drug Screen. Data for the mec2-1 strain (AID 157); conditions: S. cerevisiae mec2-1 strain, stronger effect = higher value
Summary of the method: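 Each compound was tested on mec2-1 yeast, a strain altered in DNA damage repair or cell cycle control. Growth inhibition is reported relative to vehicle.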

[7] = NCI Yeast Anticancer Drug Screen. Data for the rad14 strain (AID 159);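 also: 0% = growth of vehicle-treated control cultures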; conditions: S. cerevisiae rad14 strain growth inhibition, stronger effect = higher value
Summary of the method: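 A mutant yeast strain defective in DNA damage repair is treated with compound; inhibition of its growth is scored against untreated, vehicle-exposed cultures.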

[8] = NCI Yeast Anticancer Drug Screen. Data for the sgs1 mgt1 strain (AID 161);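 also: 0% = growth of cultures given vehicle only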; conditions: S. cerevisiae sgs1 mgt1 strain, stronger effect = higher value
Summary of the method: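 Test agents were incubated with a DNA-repair-mutant yeast strain. Growth was then read and compared against vehicle-treated controls.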

[9] = NCI Yeast Anticancer Drug Screen. Data for the CLN2oe strain (AID 163);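 also: 0% = growth of vehicle-only control cultures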; conditions: S. cerevisiae CLN2oe strain, stronger effect = higher value
Summary of the method: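 First, the altered yeast strain was treated with each compound; second, its growth was measured; finally, inhibition was derived by comparison with vehicle controls.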

[10] = NCI Yeast Anticancer Drug Screen. Data for the cln2 rad14 strain (AID 165);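 also: 0% = growth equal to vehicle treated cultures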; conditions: S. cerevisiae cln2 rad14 strain, stronger effect = higher value
Summary of the method: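 Test compounds were added to cln2 rad14 yeast cultures; inhibition of growth was then determined by comparison with vehicle treatment.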

[11] = NCI Yeast Anticancer Drug Screen. Data for the bub3 strain (AID 167); conditions: S. cerevisiae bub3 mutant strain, stronger effect = higher value
Summary of the method: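 Steps: expose the mutant yeast strain to compound; grow alongside vehicle-treated cultures; measure growth; express inhibition against the vehicle cultures.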

[12] = NCI Yeast Anticancer Drug Screen. Data for the wt2 strain (AID 169);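 also: 0% = growth of vehicle-treated yeast cultures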; conditions: S. cerevisiae wt2 strain growth inhibition, stronger effect = higher value
Summary of the method: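 The panel's yeast strains carry defined changes in DNA repair or cell cycle genes. Each strain is grown with compound, and growth loss is scored relative to vehicle.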

[13] = NCI Yeast Anticancer Drug Screen. Data for the mlh1 strain (AID 171);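 also: 0% = growth of vehicle-treated control cultures of the same strain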; conditions: S. cerevisiae mlh1 strain growth inhibition, stronger effect = higher value
Summary of the method: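 Inhibition values reflect reduced yeast growth in the presence of compound, referenced to vehicle controls, using a strain chosen for its alteration in DNA repair or cell cycle control.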

[14] = NCI Yeast Anticancer Drug Screen. Data for the sgs1 strain (AID 173);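 also: 0% = growth of vehicle-only control cultures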; conditions: S. cerevisiae sgs1 mutant, stronger effect = higher value
Summary of the method: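 Vehicle-treated cultures served as reference for growth inhibition of a yeast strain altered in DNA damage repair or cell cycle control after compound exposure.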

[15] = NCI Yeast Anticancer Drug Screen. Data for the mlh1 rad18 strain (AID 175); conditions: S. cerevisiae mlh1 rad18 strain growth inhibition, stronger effect = higher value
Summary of the method: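 Inhibition values reflect reduced growth of mutant yeast versus vehicle-treated controls following compound exposure; the mutations affect DNA damage repair.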

[16] = NCI Yeast Anticancer Drug Screen. Data for the rad18 strain (AID 177); conditions: S. cerevisiae rad18 mutant growth inhibition, stronger effect = higher value
Summary of the method: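 Steps: expose repair-mutant yeast to compound; measure growth; express as inhibition relative to vehicle control.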

[17] = at 5.0 µM (retest, dose inferred, filed as 0.5)
[18] = at 50.0 µM (retest, dose inferred, filed as 5.0)

Measured: growth inhibition

O=C(CN(c1ccccc1)c1ccccc1)n1nnc2ccccc21
inactive: [1]; at 1.2 µM 18% | [1]; at 3.7 µM 20% | [1]; at 11.0 µM 14% | [1]; at 33.0 µM 39% | [2]; at 1.2 µM 10% | [2]; at 3.7 µM -11% | [2]; at 11.0 µM -19% | [2]; at 33.0 µM 0% | [3]; at 1.2 µM 15% | [3]; at 3.7 µM 7% | [3]; at 11.0 µM 15% | [3]; at 33.0 µM 42% | [4]; at 1.2 µM 6% | [4]; at 3.7 µM -20% | [4]; at 11.0 µM -10% | [4]; at 33.0 µM 9% | [5]; at 1.2 µM -9% | [5]; at 3.7 µM -7% | [5]; [17] -1% | [5]; at 11.0 µM 14% | [5]; at 33.0 µM 28% | [6]; at 1.2 µM -9% | [6]; at 3.7 µM 0% | [6]; [17] -6% | [6]; at 11.0 µM 13% | [6]; at 33.0 µM 23% | [6]; [18] 23% | [7]; at 1.2 µM -19% | [7]; at 3.7 µM -18% | [7]; at 11.0 µM -18% | [7]; at 33.0 µM 2% | [8]; [17] -15% | [8]; [18] 36% | [8]; at 50.0 µM 47.7% | [9]; at 1.2 µM 8% | [9]; at 3.7 µM -9% | [9]; at 11.0 µM -9% | [9]; at 33.0 µM 4% | [9]; at 100.0 µM 69% | [10]; [17] -2% | [10]; [18] -29% | [10]; at 50.0 µM 52.2% | [11]; at 1.2 µM -21% | [11]; at 3.7 µM -19% | [11]; [17] -42% | [11]; at 11.0 µM -35% | [11]; at 33.0 µM -19% | [12]; at 1.2 µM -7% | [12]; at 3.7 µM 8% | [12]; at 11.0 µM -6% | [12]; at 33.0 µM 6% | [13]; at 1.2 µM 9% | [13]; at 3.7 µM 6% | [13]; at 11.0 µM 13% | [13]; at 33.0 µM 36% | [14]; at 1.2 µM 19% | [14]; at 3.7 µM 16% | [14]; at 11.0 µM 14% | [14]; at 33.0 µM 32% | [15]; [17] -21% | [16]; at 1.2 µM 6% | [16]; at 3.7 µM 14% | [16]; at 11.0 µM 6% | [16]; at 33.0 µM 30%
active: [1]; at 100.0 µM 85% | [2]; at 100.0 µM 82% | [3]; at 100.0 µM 71% | [4]; at 100.0 µM 88% | [5]; [18] 76% | [5]; at 50.0 µM 74.5% | [5]; at 100.0 µM 84% | [6]; at 50.0 µM 78.6% | [6]; at 100.0 µM 85% | [7]; at 100.0 µM 85% | [11]; [18] 84% | [11]; at 50.0 µM 74.4% | [11]; at 100.0 µM 76% | [12]; at 100.0 µM 80% | [13]; at 100.0 µM 86% | [14]; at 100.0 µM 90% | [15]; [18] 87% | [15]; at 50.0 µM 70.2% | [16]; at 100.0 µM 90%

O=C1SS(=O)c2ccccc21 (stereo unspecified)
active: [1]; at 100.0 µM 76% | [4]; at 100.0 µM 83% | [5]; [18] 89% | [5]; at 100.0 µM 79% | [6]; [18] 99% | [6]; at 100.0 µM 83% | [8]; [18] 85% | [11]; [18] 96% | [11]; at 100.0 µM 89% | [15]; [18] 95% | [16]; at 100.0 µM 90%
inactive: [1]; at 1.2 µM 11% | [1]; at 3.7 µM 6% | [1]; at 11.0 µM 8% | [1]; at 33.0 µM 25% | [2]; at 1.2 µM -5% | [2]; at 3.7 µM -2% | [2]; at 11.0 µM 12% | [2]; at 33.0 µM -5% | [2]; at 100.0 µM 67% | [3]; at 1.2 µM 7% | [3]; at 3.7 µM 5% | [3]; at 11.0 µM 7% | [3]; at 33.0 µM 23% | [3]; at 100.0 µM 65% | [4]; at 1.2 µM 9% | [4]; at 3.7 µM 12% | [4]; at 11.0 µM 12% | [4]; at 33.0 µM 42% | [5]; at 1.2 µM 5% | [5]; at 3.7 µM 0% | [5]; [17] 32% | [5]; at 11.0 µM 2% | [5]; at 33.0 µM 26% | [5]; at 50.0 µM 34.1% | [6]; at 1.2 µM 5% | [6]; at 3.7 µM 18% | [6]; [17] 27% | [6]; at 11.0 µM -3% | [6]; at 33.0 µM 13% | [6]; at 50.0 µM 44.1% | [7]; at 1.2 µM -11% | [7]; at 3.7 µM -3% | [7]; at 11.0 µM -17% | [7]; at 33.0 µM -4% | [7]; at 100.0 µM 61% | [8]; [17] 34% | [8]; at 50.0 µM 50% | [9]; at 1.2 µM 7% | [9]; at 3.7 µM 13% | [9]; at 11.0 µM 17% | [9]; at 33.0 µM 24% | [9]; at 100.0 µM 57% | [10]; [17] 11% | [10]; [18] 38% | [10]; at 50.0 µM 5.75% | [11]; at 1.2 µM -5% | [11]; at 3.7 µM 2% | [11]; [17] 24% | [11]; at 11.0 µM -5% | [11]; at 33.0 µM 0% | [11]; at 50.0 µM 40.3% | [12]; at 1.2 µM 7% | [12]; at 3.7 µM 8% | [12]; at 11.0 µM 8% | [12]; at 33.0 µM 17% | [12]; at 100.0 µM 66% | [13]; at 1.2 µM 6% | [13]; at 3.7 µM 20% | [13]; at 11.0 µM 17% | [13]; at 33.0 µM 24% | [13]; at 100.0 µM 68% | [14]; at 1.2 µM -7% | [14]; at 3.7 µM 5% | [14]; at 11.0 µM 8% | [14]; at 33.0 µM 21% | [14]; at 100.0 µM 39% | [15]; [17] 57% | [15]; at 50.0 µM 0% | [16]; at 1.2 µM 13% | [16]; at 3.7 µM 15% | [16]; at 11.0 µM 15% | [16]; at 33.0 µM 39%

CCOC(=O)C(Cc1c2ccccc2cc2ccccc12)(NC(C)=O)C(=O)OCC
active: [5]; at 50.0 µM 90.2%
inactive: [1]; at 1.2 µM -2% | [1]; at 3.7 µM -2% | [1]; at 11.0 µM -4% | [1]; at 33.0 µM -6% | [1]; at 100.0 µM 0% | [2]; at 1.2 µM -1% | [2]; at 3.7 µM 0% | [2]; at 11.0 µM -2% | [2]; at 33.0 µM -3% | [2]; at 100.0 µM -2% | [3]; at 1.2 µM 0% | [3]; at 3.7 µM 0% | [3]; at 11.0 µM 6% | [3]; at 33.0 µM 12% | [3]; at 100.0 µM 10% | [4]; at 1.2 µM -3% | [4]; at 3.7 µM -2% | [4]; at 11.0 µM -3% | [4]; at 33.0 µM -18% | [4]; at 100.0 µM -4% | [5]; at 1.2 µM -6% | [5]; at 3.7 µM -16% | [5]; [17] -8% | [5]; at 11.0 µM -22% | [5]; at 33.0 µM -4% | [5]; [18] 11% | [5]; at 100.0 µM -2% | [6]; at 1.2 µM 0% | [6]; at 3.7 µM 0%
